Data on 40 molecules can be found in PubChem BioAssay (Tox21).

SMILES strings stand for the structures. Several values for one entry are separate records, joined by “and”; a condition that tells them apart may be missing. Identical values can stand only once. Results filed as inconclusive are left out. Values without a mark were called inactive. Activity calls are given as the source filed them. Calls come from the whole dose curve; as a rule, active = well fitted activation curve with a large enough effect in the repeat runs; inconclusive = weak or mixed curves; inactive = flat fitted curve, though single readings scatter.
% is set by controls: 0 for no effect and ±100 for the full control effect; potency is the fitted concentration of half-maximal effect.

The nature of one experiment: A CellTox Green Cytotoxicity Assay to monitor cytotoxicity in HepG2 cells - 24 hour (AID 1224878). Note: nearly all actives have a fitted effect of over 45% in size. The conditions noted are these: CellTox Green fluorescence; series mostly up to 76.8 µM; cytotoxicity: at the top concentration. Summed up:
(§1)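 Fluorescent DNA-binding dye, 600 HepG2 cells/well, 5 h preincubation then compound in DMSO; same plates read at 0–40 h, 37 C.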
With `O=C=Nc1ccc(Cl)c(Cl)c1`, the “cytotoxicity” value was -1.37%.
Same read-out and setting: with `CCOC(C)=O` the figure was -16.3%; with `C=CC(=O)[O-].C=CC(=O)[O-].[Zn+2]`, 1.07%.
On the same count and under the same terms, the value for `C/C=C/C=C/C=O` was 0.384%; that for `O=C(O)c1cccc(-c2noc(-c3ccccc3F)n2)c1` was 0.972% [at 35.3 µM].
The same measure, in the same setting: the value for `CC(C)=CCC1C(=O)N(c2ccccc2)N(c2ccccc2)C1=O` was -4.73% [at 35.3 µM].
`CCOC(=O)c1ccc(OCCN2C[C@H](O)[C@@H](O)[C@H](O)[C@H]2CO)cc1`: the “cytotoxicity” value was -0.31% [at 35.3 µM].
The same measure, in the same setting: with `CCC(=O)OC` the figure was 4.99%.
Still for that read-out and setting: with `CCC=CC#N` the figure was 1.96%; with `CCCCCCC(C)(C)C(=O)O`, 0.0359%.
Regarding `CCCC(=O)C(=O)O`, the “cytotoxicity” value is -8.57%.
The same measure, in the same setting: with `Cc1[nH]cnc1CN1CCc2c(c3ccccc3n2C)C1=O` the figure was -2.19% [at 35.3 µM]; with `C[C@H]1C[C@H](O)c2ccsc2S1(=O)=O`, 1.2% [at 35.3 µM]; with `CN1C(C(=O)Nc2ccccn2)=C(O)c2sccc2S1(=O)=O`, 1.06% [at 35.3 µM].
The same measure, in the same setting: the value for `CCC(C)COC(C)=O` (stereo not given) was -0.105%.
For `C[C@]12CC[C@@H]3c4ccc(O)cc4CC[C@H]3[C@@H]1CC[C@@H]2OC(=O)CCC1CCCC1`, the Potency is 49 µM (active) and 23.9 µM (active).
As to `FC(F)(F)c1ccccc1Cl`, the “cytotoxicity” value is -5.65%.
With `O=c1[nH]c2ccc(Cl)cc2o1`, the “cytotoxicity” value is -14.1%.
On the same count and under the same terms, with `Brc1cc(Br)c(Oc2cc(Br)c(Br)cc2Br)cc1Br` the figure was -6.82% [at 35.3 µM]; with `Cc1c(C)c2c(c(C)c1OC(=O)CCC(=O)OCCO)CC[C@@](C)(CCC[C@H](C)CCC[C@H](C)CCCC(C)C)O2`, 3.46% [at 35.3 µM].
The same measure, in the same setting: the value for `CCc1ccccc1` was -9.76%.
The same measure, in the same setting: the value for `OC[C@H]1O[C@@H](n2cnc3c(=S)nc[nH]c32)[C@H](O)[C@@H]1O` was -2.67% [at 35.3 µM].
In the case of `O=C(O)CCC(=O)C(=O)O`, the “cytotoxicity” value was -0.0603%.
The same measure, in the same setting: the value for `C=C(C)CCCC(C)CCO` (stereo not given) was 13.1%; that for `CCCCCC[C@@H](O)C/C=C\CCCCCCCC(=O)O` was 1.46%; that for `CCCCC(CC)CN` (stereo not given) was 10.2%.
For the molecule `CC1=C(Br)C(=O)C(Br)=C/C1=C(/c1ccccc1S(=O)(=O)O)c1cc(Br)c(O)c(Br)c1C`, the “cytotoxicity” value was -14.5% [at 35.3 µM].
Still for that read-out and setting: with `O[C@@H]1CO[C@H]2[C@@H]1OC[C@@H]2O` the figure was 1.41% [at 35.3 µM]; with `CCCCCCCCCCC(=O)O`, 15.1%; with `CC1(C)[C@H](C(=O)O)N2C(=O)C[C@H]2S1(=O)=O`, -22.5% [at 35.3 µM].
Still for that read-out and setting: the value for `CN1CC(=O)N2[C@H](c3ccc4c(c3)OCO4)c3[nH]c4ccccc4c3C[C@@H]2C1=O` was -8.18% [at 35.3 µM]; that for `O=C(/C=C/c1ccccc1)OCCc1ccccc1` was -0.27%.
On the same count and under the same terms, with `Nc1cccc2c1CN(C1CCC(=O)NC1=O)C2=O` (stereo not given) the figure was -3.49% [at 35.3 µM]; with `Cc1ccccc1S`, -3.61% [at 35.3 µM].
Consider `CN1C(=O)OC(C)(C)C1=O`, for which the “cytotoxicity” value is 15.7%.
With `Oc1cccc(O)c1O`, the “cytotoxicity” value was -8.66%.
The same measure, in the same setting: the value for `COc1cc(C(=O)NCCCCCC(=O)O)cc(OC)c1OC` was 3.38% [at 35.3 µM]; that for `CCOC(=O)[C@H](CCc1ccccc1)N[C@@H](C)C(=O)N(CC(=O)O)C1Cc2ccccc2C1` was 2.47% [at 35.3 µM]; that for `C=C/C(C)=C/C/C=C(\C)CCC=C(C)C` was 1.34%.
On the same count and under the same terms, with `CCOC(=O)OC(C)OC(=O)[C@@H]1N2C(=O)[C@@H](NC(=O)[C@H](N)c3ccccc3)[C@H]2SC1(C)C` (stereo not given in full) the figure was 2.96% [at 35.3 µM].

A further experiment can be described thus: A CellTox Green Cytotoxicity Assay to monitor cytotoxicity in HepG2 cells - 40 hour (AID 1224879). Note: nearly all actives have a fitted effect of over 40% in size. The conditions noted are these: CellTox Green fluorescence; series mostly up to 76.8 µM; cytotoxicity increase: at the top concentration. A digest of the protocol: as §1
Consider `O=C=Nc1ccc(Cl)c(Cl)c1`, for which the “cytotoxicity increase” value was -0.228%.
With `CCOC(C)=O`, the “cytotoxicity increase” value was -16.3%.
The same measure, in the same setting: with `C=CC(=O)[O-].C=CC(=O)[O-].[Zn+2]` the figure was 0.765%; with `C/C=C/C=C/C=O`, -0.817%; with `O=C(O)c1cccc(-c2noc(-c3ccccc3F)n2)c1`, 0.7% [at 35.3 µM].
The same measure, in the same setting: with `CC(C)=CCC1C(=O)N(c2ccccc2)N(c2ccccc2)C1=O` the figure was -0.101% [at 35.3 µM]; with `CCOC(=O)c1ccc(OCCN2C[C@H](O)[C@@H](O)[C@H](O)[C@H]2CO)cc1`, -3.17% [at 35.3 µM].
Regarding `CCC(=O)OC`, the “cytotoxicity increase” value was -0.814%.
On the same count and under the same terms, with `CCC=CC#N` the figure was 1.3%.
Same read-out and setting: with `CCCCCCC(C)(C)C(=O)O` the figure was 0.123%.
Still for that read-out and setting: with `CCCC(=O)C(=O)O` the figure was -3.29%.
On to `Cc1[nH]cnc1CN1CCc2c(c3ccccc3n2C)C1=O`, for which the “cytotoxicity increase” value was -0.518% [at 35.3 µM].
Same read-out and setting: with `C[C@H]1C[C@H](O)c2ccsc2S1(=O)=O` the figure was 0.333% [at 35.3 µM]; with `CN1C(C(=O)Nc2ccccn2)=C(O)c2sccc2S1(=O)=O`, 3.23% [at 35.3 µM]; with `CCC(C)COC(C)=O` (stereo not given), 0.185%.
For the molecule `C[C@]12CC[C@@H]3c4ccc(O)cc4CC[C@H]3[C@@H]1CC[C@@H]2OC(=O)CCC1CCCC1`, the Potency is 54.9 µM (active) and 26.8 µM (active).
`FC(F)(F)c1ccccc1Cl`: the “cytotoxicity increase” value is -3.6%.
Still for that read-out and setting: with `O=c1[nH]c2ccc(Cl)cc2o1` the figure was -13.7%; with `Brc1cc(Br)c(Oc2cc(Br)c(Br)cc2Br)cc1Br`, -11.9% [at 35.3 µM].
As for `Cc1c(C)c2c(c(C)c1OC(=O)CCC(=O)OCCO)CC[C@@](C)(CCC[C@H](C)CCC[C@H](C)CCCC(C)C)O2`, the “cytotoxicity increase” value was -0.257% [at 35.3 µM].
Still for that read-out and setting: the value for `CCc1ccccc1` was -8.45%.
Take `OC[C@H]1O[C@@H](n2cnc3c(=S)nc[nH]c32)[C@H](O)[C@@H]1O`: the “cytotoxicity increase” value is -2.03% [at 35.3 µM].
The same measure, in the same setting: the value for `O=C(O)CCC(=O)C(=O)O` was -2.3%; that for `C=C(C)CCCC(C)CCO` (stereo not given) was 7.58%.
On the same count and under the same terms, the value for `CCCCCC[C@@H](O)C/C=C\CCCCCCCC(=O)O` was -1.89%; that for `CCCCC(CC)CN` (stereo not given) was 9.35%.
Regarding `CC1=C(Br)C(=O)C(Br)=C/C1=C(/c1ccccc1S(=O)(=O)O)c1cc(Br)c(O)c(Br)c1C`, the “cytotoxicity increase” value was -17.7% [at 35.3 µM].
The same measure, in the same setting: the value for `O[C@@H]1CO[C@H]2[C@@H]1OC[C@@H]2O` was 6.01% [at 35.3 µM]; that for `CCCCCCCCCCC(=O)O` was 13.7%.
Still for that read-out and setting: the value for `CC1(C)[C@H](C(=O)O)N2C(=O)C[C@H]2S1(=O)=O` was -18.6% [at 35.3 µM].
Still for that read-out and setting: with `CN1CC(=O)N2[C@H](c3ccc4c(c3)OCO4)c3[nH]c4ccccc4c3C[C@@H]2C1=O` the figure was -5.21% [at 35.3 µM].
Regarding `O=C(/C=C/c1ccccc1)OCCc1ccccc1`, the “cytotoxicity increase” value was -1.27%.
Same read-out and setting: the value for `Nc1cccc2c1CN(C1CCC(=O)NC1=O)C2=O` (stereo not given) was 0.108% [at 35.3 µM].
As to `Cc1ccccc1S`, the “cytotoxicity increase” value was -0.9% [at 35.3 µM].
Same read-out and setting: the value for `CN1C(=O)OC(C)(C)C1=O` was 18.4%.
Turning to `Oc1cccc(O)c1O`, the “cytotoxicity increase” value was -8.3%.
As to `COc1cc(C(=O)NCCCCCC(=O)O)cc(OC)c1OC`, the “cytotoxicity increase” value is 1.01% [at 35.3 µM].
The same measure, in the same setting: the value for `CCOC(=O)[C@H](CCc1ccccc1)N[C@@H](C)C(=O)N(CC(=O)O)C1Cc2ccccc2C1` was 2.08% [at 35.3 µM]; that for `C=C/C(C)=C/C/C=C(\C)CCC=C(C)C` was 6.67%.
On the same count and under the same terms, with `CCOC(=O)OC(C)OC(=O)[C@@H]1N2C(=O)[C@@H](NC(=O)[C@H](N)c3ccccc3)[C@H]2SC1(C)C` (stereo not given in full) the figure was 1.05% [at 35.3 µM].
